This note sets out measurements from ChEMBL document CHEMBL3433997, “St. Jude Leishmania screening dataset” (2016).

The target of this experiment is Solute carrier family 2, facilitated glucose transporter member 1 (Homo sapiens) (UniProt P11166). Nature of the experiment: ST_JUDE_LEISH: Cytotoxicity at 2uM final concentration against transgenic Leishmania Mexicana promastigotes LmGLUT1 that are glucose transport deficient and complemented with the human glucose transporter GLUT1. Activity is measured by DNA content using SYBR green in vitro. The experiment is classed as functional.
Chain of Solute carrier family 2, facilitated glucose transporter member 1 (Homo sapiens) (P11166 whole entry): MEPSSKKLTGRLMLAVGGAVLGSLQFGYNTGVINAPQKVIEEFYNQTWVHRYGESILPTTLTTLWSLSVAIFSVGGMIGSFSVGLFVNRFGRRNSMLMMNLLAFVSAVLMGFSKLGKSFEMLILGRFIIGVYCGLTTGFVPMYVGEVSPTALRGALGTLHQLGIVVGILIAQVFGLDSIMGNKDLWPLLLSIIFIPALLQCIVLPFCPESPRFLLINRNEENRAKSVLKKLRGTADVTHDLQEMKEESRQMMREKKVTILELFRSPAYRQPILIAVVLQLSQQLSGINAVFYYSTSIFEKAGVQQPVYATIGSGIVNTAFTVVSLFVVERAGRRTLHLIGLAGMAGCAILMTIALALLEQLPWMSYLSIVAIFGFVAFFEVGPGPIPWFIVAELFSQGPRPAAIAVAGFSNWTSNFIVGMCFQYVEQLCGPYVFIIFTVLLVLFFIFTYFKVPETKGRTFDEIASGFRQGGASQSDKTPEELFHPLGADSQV
Turning to `O=C(NC(Cc1ccccc1)C(=O)O)c1cc(=O)c2ccccc2o1` (stereo not given), the inhibition was determined as 0.32%.

As to `CC(Cc1ccc(CN(CC(N)=O)Cc2ccc(CC(C)NCCc3cccc(Cl)c3)cc2)cc1)NCCc1cccc(Cl)c1` (stereo not given), the inhibition was 3.67%. Regarding `C[C@@H](Nc1nc(NCc2ccccc2)c2sccc2n1)c1ccccc1`, the inhibition is 24%. With `CCCOc1cc2c(cc1OCCC)C(C=Cc1ccc(Cl)cc1Cl)=NC(C)C2` (stereo not given) the figure was 94.6%; with `Cc1cc(=O)c2cc(Oc3cccc(OC(F)(F)F)c3)ccc2[nH]1`, 1.1%; with `O=C(NC1CCN(c2ncc(C(F)(F)F)cc2Cl)CC1)c1cccs1`, -1.13%. The result for `CCCCCCCN(Cc1ccc(OC(C)(C)C(=O)OCC)cc1)C(=O)Nc1ccc(Cl)cc1OCC` reads 3.65%; that for `CCCn1c(Sc2ccc(C#N)c([N+](=O)[O-])c2)nnc1-c1ccc(OC)cc1`, 1.76%. For `CC(C)CCNC(=O)C1Cc2c([nH]c3ccc(Br)cc23)C2(CCN(Cc3ccccc3)CC2)N1` (stereo not given), the inhibition was 104%. As to `COc1ccc(O)c(C(=O)c2cnc3c(c2)c(-c2ccc(F)cc2)c(C#N)c(=O)n3C)c1`, the inhibition stood at 8.74%. On to `O=C(Nc1ccc2c(c1)CCCN2S(=O)(=O)c1cccs1)c1cc([N+](=O)[O-])ccc1Cl`, for which the inhibition worked out at 5%. With `C=CCn1ccc2c3c(N)nc(N)nc3ccc21` the figure was 66%; with `CCN1CCN(CCNc2c3ccccc3nc3ccccc23)CC1`, 83.5%. On to `CCCCCCCc1c(C)nc2cccc(OC)c2c1O`, for which the inhibition stood at 47.3%.

`O=C(Nc1cccc(CN2CCN(C(=O)c3ccccc3)CC2)c1)c1cccs1`: the inhibition was determined as 4.55%.

As for `NC1CCN(c2cnn(Cc3cccc(NC(=O)Nc4ccc(-c5ccccc5)cc4)c3)c(=O)c2Cl)CC1`, the inhibition amounted to 1.64%.

As for `C=CCc1cccc(OC)c1OCCCON1C(=N)N=C(N)NC1(C)C`, the inhibition is -0.04%.

`CC(C)(C)c1cc(C(=O)N2CCC(c3ccccn3)CC2)n(Cc2ccccc2)n1`: the inhibition was 0.22%.

In the case of `C=C[C@H]1CN(CCCCCCC)CC[C@H]1CCNc1ccnc2ccc(OC)cc12`, the inhibition is -2.18%. Take `COc1ccc(NC(=O)c2ccc(Br)c(C)c2)cc1N1CCN(Cc2ccccc2)CC1`: the inhibition came out at 1.57%.

With `CC(C)(CNCc1ccc(F)c(F)c1)c1nc(-c2ccc(Cl)c(O)c2)c(-c2ccncc2)[nH]1`, the inhibition turned out to be 2.43%. The result for `CCOc1cc2ncnc(Nc3ccc(OCc4ccccc4OC)c(OC)c3)c2cc1OCC` reads 5.01%. The result for `Cc1cc(N2CCCC2)nc(Nc2ccc(NC(=O)CC(C)C)cc2)n1` reads 1%. On to `O=C(NCCCCN1CCC(c2ccc3c(c2OC(=O)c2ccc(NC(=O)c4ccc(Cl)cc4)cc2)CCCC3)CC1)c1ccc(NC(=O)c2ccc(Cl)cc2)cc1`, for which the inhibition was found to be 3.25%.

For the compound `CCOc1ccccc1C(=O)N1CCc2cc3nccc(N4CCN5CCC[C@H]5C4)c3cc21`, the inhibition is -0.64%. Turning to `CS(=O)(=O)Nc1ccc2[nH]cc(C3CCN(CC(O)C4CCN(C(=O)/C=C/c5ccc(Cl)c(Cl)c5)CC4)CC3)c2c1` (stereo not given), the inhibition stood at 4.85%. The result for `COc1ccccc1Cn1ccnc1SCC(=O)Nc1cc(C(F)(F)F)ccc1Cl` reads -2.21%. With `Cc1cc(O)c(C(C)C)cc1C1(c2cc(C(C)C)c(O)cc2C)OC(=O)c2ccccc21` the figure was 8.43%. For `O=C(NCCCNc1ccc2ccccc2n1)c1cc2c(Cl)cc(Cl)cc2[nH]1`, the inhibition stood at 0.34%.

In the case of `CCNc1cc(C(=O)N[C@@H](Cc2ccc(Cl)cc2)[C@H](O)CNC2CCCCC2)cc(N2CCCCS2(=O)=O)c1`, the inhibition was found to be 0.89%. Take `O=C(Nc1cccc(CN2CCCN(CC3CCCCC3)CC2)c1)c1ccc(Cl)c(Cl)c1`: the inhibition is 12.1%. With `CCOc1ccc(C2CCN(CCCCNC(=O)c3ccc(NC(=O)c4ccc(Cl)cc4)cc3)CC2)c(OCC)c1`, the inhibition worked out at 4.52%. With `O=C(Nc1ccc(Cl)cn1)c1sc2ccccc2c1O` the figure was 3.18%; with `CCCc1ccc(NC(=O)c2cccc(CN3CCCN(Cc4cccc(O)c4)CC3)c2)cc1`, -0.09%; with `CC(=O)Nc1ccc(CN2CCC(NC(=O)c3ccc(-c4ccc(N(C)C)cc4)s3)CC2)cc1`, 2.06%. For the compound `O=C(/C=C/c1ccc(Cl)c(Cl)c1)NC1CCN(Cc2cccc(O)c2)CC1`, the inhibition was 2.92%. Regarding `CN(C)CCCn1c(N)c(-c2nc3ccccc3[nH]2)c2nc(C#N)c(C#N)nc21`, the inhibition is -1.02%.

In the case of `CN(C)c1ccc(OCCCCCCOc2ccccc2)cc1`, the inhibition stood at 1.32%.

For the compound `COc1cccc(CCc2ccc(O)c3c2C[C@H]2C[C@H]4[C@H](N(C)C)C(O)=C(C(N)=O)C(=O)[C@@]4(O)C(O)=C2C3=O)c1`, the inhibition worked out at 4.53%. For the compound `CCOc1cc(C=NNc2nc(C)cc(-n3nc(C)cc3C)n2)ccc1O`, the inhibition worked out at 1.32%.
